High-throughput results (PubChem BioAssay)
The list is not random: actives were taken first. Their share in the collection is about 4.8%.
ATXN viability: reduces viability in counter-screen for ATXN expression inhibitors; Potency, µM (series often up to 56.7 µM), hits mostly cytotoxic; S2 cells (HEK-293 line with an ATXN2-luciferase reporter) viability, CellTiter-Fluor protease fluorescence, 24 h; 400,000 compounds, 0.49% hits; further: potency means the concentration at half of the fitted maximal effect; nearly all actives have a fitted effect of over 40% in size
DRD3 agonist: activates the human D3 dopamine receptor. P35462. D3R DiscoveRx beta-arrestin cells, luminescence, 90 min. max activation, %. 410,000 compounds, 0.58% hits. AID 652048; in the data active means max activation above about 30%; further: 0% is about no effect
Target sequence (P35462 whole entry, looked up): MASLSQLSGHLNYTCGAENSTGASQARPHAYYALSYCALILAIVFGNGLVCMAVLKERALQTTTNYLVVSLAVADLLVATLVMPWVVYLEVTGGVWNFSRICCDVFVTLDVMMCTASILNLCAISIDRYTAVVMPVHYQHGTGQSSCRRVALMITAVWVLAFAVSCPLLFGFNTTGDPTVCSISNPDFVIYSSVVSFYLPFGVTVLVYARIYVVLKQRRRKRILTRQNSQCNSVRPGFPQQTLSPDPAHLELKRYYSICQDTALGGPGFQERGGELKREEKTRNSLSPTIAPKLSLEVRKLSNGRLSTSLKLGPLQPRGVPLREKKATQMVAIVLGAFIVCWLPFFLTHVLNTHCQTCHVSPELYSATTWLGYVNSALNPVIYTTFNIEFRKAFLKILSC
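Agonist-mode cell screen: cells plated at 1500/well and incubated overnight at 37 °C, then exposed to library compounds for 90 min at 37 °C. Detection reagent was added for 30–60 min at room temperature, and luminescence was read.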
TGFb SMAD3 inh: blocks TGF-b signaling | AID 588855 | Potency, µM (top dose mostly 46.1 µM), for the others: at the top dose activity, negative = inhibition, actives largely listed as inhibitors | HepG2 CAGA-GFP TGF-b/SMAD3 reporter, GFP fluorescence, 18 h; TGF-beta stimulated, 500 pg/mL final | 410,000 compounds, 1.2% hits; further: potency means the concentration at half of the fitted maximal effect; on the % scale 0 is the no-effect control and ±100 the full control effect; nearly all actives have a fitted effect of over 65% in size
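Using HEPG2 CAGA-GFP reporter cells at 1000 cells/well, we pinned test compounds, stimulated with recombinant TGF-beta (500 pg/mL final) and measured total well GFP after 18 h.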
ATXN2 expr inh: ATXN2 expression inhibition; 360,000 compounds, 0.72% hits; Potency, µM (highest dose often 57 µM), without a hit: at the top dose activity change, negative = inhibition, most hits filed as inhibitors; HEK-293 ATXN2-luciferase reporter, luminescence, 24 h; further: potency means the concentration at half of the fitted maximal effect; on the % scale 0 is the no-effect control and ±100 the full control effect; nearly all actives have a fitted effect of over 55% in size
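ATXN2-luciferase reporter cells (luciferase flanked by upstream and downstream ATXN2 gene portions) were treated 24 h at 37 °C with compounds at up to 57 uM. SteadyGlo luminescence gave expression; GF-AFC fluorescence gave viability.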
HepG2 viability: HepG2 cytotoxicity, counter-screen for TGF-b inhibitors; HepG2 CAGA-GFP viability, ATP luminescence, 18 h; Potency, µM (titrated, usually from 46.1 µM), inactives show top-dose activity change, negative = cytotoxicity, hits mostly cytotoxic; 410,000 compounds, 0.76% hits; AID 588856; further: potency means the concentration at half of the fitted maximal effect
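CellTiter-Glo luminescence gave cytotoxicity after 18 hours at 37 degrees C. The cells were HepG2 CAGA-GFP in 1% FBS DMEM, stimulated with 500 pg/mL TGF-beta after compound addition. %Activity was normalised to no-cell wells (complete cell-killing) and DMSO (no toxicity), and curves were fitted and classified.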
DRD3 antagonist: antagonists of human D3 dopamine receptor. D3R cells, DiscoveRx beta-arrestin luminescence, antagonist mode; stronger effect = lower value. max response, negative = inhibition, %. 360,000 compounds, 2.5% hits; in the data active means max response below about -50%; inconclusive means no clear call, values can overlap the other calls; further: on the % scale 0 is the no-effect control and ±100 the full control effect
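Cells plated overnight at 1500 cells/well, then exposed to library compounds with dopamine controls for 90 minutes at 37 degrees C. DiscoveRx reagent added for 30–60 minutes at room temperature; luminescence read, quantitative HTS format.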
The depositor's hits bear a star; i = inactive; u = inconclusive; x = no result given; [ ] = another dose, or the depositor's remark. Unless noted, the call rests on the fitted dose curve; in most records, active means well fitted curve in the direction sought with a large enough effect; inconclusive means small, poorly fitted or top-dose-only effect, or another doubt; inactive means no such curve, though single readings can be large; an effect the other way counts as inactive or inconclusive.

SMILES	ATXN viability	DRD3 agonist	TGFb SMAD3 inh	ATXN2 expr inh	HepG2 viability	DRD3 antagonist
O=C(c1ccccc1)N1CCN(Cc2ccccc2Br)CC1	i	0.5	4.9%	-0.6%	-2.5%	-62.4*
CCCSCCCNC(=O)CN1C(=O)COc2ccc(S(=O)(=O)N3CCC(C)CC3)cc21	i	-6.3	-9.6%	4.0%	-7.6%	x
Cn1cnnc1Sc1ccc(CN2CCOc3ccc(C4=Cc5ccccc5CC4)cc3C2)o1	i	x	x	x	x	x
COc1ccccc1CNc1nc(Nc2ccccc2-n2cccn2)c2sccc2n1	15.8µM*	9.3	u	0.0%	-33.3%	41.6
O=C(NCc1cccs1)c1ccc(CSc2nc3ccncc3n2Cc2ccccc2F)cc1	i	-20.2	8.91µM*	12.5%	-30.3%	x
Cc1nc2ncnn2c(C)c1CCC(=O)NCCCN1CCN(c2cccc(Cl)c2)CC1	i	9.5	-22.2%	-5.0%	-3.1%	-52.4*
O=C(COc1ccccc1[N+](=O)[O-])N1CCC(c2nc3ccccc3o2)CC1	x	2.2	-16.8%	x	-17.9%	x
C=CCn1c(=O)/c(=C/c2ccc(Cl)cc2)s/c1=C(/C#N)c1nnc2n1CCCCC2	17.8µM*	-2.7	-9.1%	22.4µM*	-17.0%	-13.8
COc1ccc(C)cc1NC(=O)C(CCSC)NS(=O)(=O)c1ccc2c(c1)oc(=O)n2C (stereo not given)	x	-14.6	0.0%	x	-22.1%	x
Cc1cc(Br)ccc1OCCCCN1CCCCC1	i	-12.0	-13.1%	-19.8%[11.3 µM]	-28.6%	-50.9*
Cc1ccc(S(=O)(=O)N2CCCCC2)cc1NC(=O)CNCc1ccco1	i	38.3*	-18.0%	x	10.2%	0.9
O=C1c2oc3ccccc3c(=O)c2C(c2cccc(O)c2)N1c1nncs1 (stereo not given)	x	-16.6	-0.9%	x	-1.5%	x
Nc1nc2ccc(Cl)cc2cc1C(=O)NCCc1ccc(O)cc1	x	5.3	x	x	x	4.3
CCOC(=O)N(C(=O)c1ccccc1)c1ccccc1	x	x	u	x	-20.2%	x
O=C(Cn1cncn1)c1ccc(Cl)cc1	i	1.9	0.9%	-1.3%	8.2%	-80.1*
CN1c2ccccc2N(C)C1(C)c1ccccc1	i	7.8	u	-19.6%	-40.8%	4.8
Cn1nc(-c2ccc(Cl)cc2)nc2c(=O)n(C)c(=O)nc1-2	x	x	1µM*	x	1.26µM*	x
CCOC(=O)c1cc(S(=O)(=O)NCc2ccc(Cl)cc2)[nH]n1	i	3.0	3.2%	-3.3%	-5.5%	x
COc1cnc(-c2ccccn2)nc1Sc1ccc(Cl)cc1	u	-2.2	0.2%	u	-22.3%	-99.2*
CC(C)(C)C1=CC(=O)C(=O)C(C(C)(C)C)=C1	12.6µM*	-6.5	15.8µM*	x	-87.9%	u
O=C(c1cccc(F)c1F)N1CCOc2ccc(CN3CCN(Cc4ccccn4)CC3)cc2C1	i	x	x	x	x	x
CC(=O)c1cccc(-c2ccc3c(c2)C(C)(Cc2ccccc2F)C(=O)N3)c1 (stereo not given)	u	1.5	-23.7%	u	-31.7%	49.7
Cc1cc(N2CCN(C)CC2)nc(=S)[nH]1	i	-17.0	6.8%	3.0%	17.9%	-80.9*
O=C1[C@H](Cc2ccccc2)NCC=CC[C@@H](c2ccc(Cl)cc2)N1Cc1ccc(Cl)cc1	x	-26.7	u	u	-90.7%	u
O=C(N/N=C/C=C\c1ccccc1[N+](=O)[O-])c1cccs1	i	-16.5	-7.7%	23.5%	-4.3%	-63.9*
CCC1Nc2ncnc(N3CCN(c4ccccc4)CC3)c2N(Cc2ccc(C)cc2)C1=O (stereo not given)	u	-61.2	1.6%	-8.6%	-21.1%	-138.8*
Cc1ccc(CNc2nc(C)c(-c3ccn(CCN4CCOCC4)n3)s2)o1	i	x	x	x	x	x
CCOC(=O)c1c(-c2ccccc2)oc2ccc(N(C(C)=O)S(=O)(=O)c3ccc(CC)cc3)cc12	u	-14.1	-4.9%	u	-8.6%	x
O=C(c1ccc(Cl)c(Cl)c1)N1CCN(Cc2ccc3c(c2)OCO3)CC1	i	-15.0	u	-14.7%	-30.7%	1.0
